# Assay results reported in PubChem BioAssay.
# The source made the active and inactive calls.
# Columns and labels:
# [1] = E. coli DRC41 culture turbidity changes, primary screen, E. coli filamentation inducer project, strain DRC41, OD650, 48 h (AID 1152);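 further: E. coli MC1000 strain DRC41 lacking acrAB efflux pump and sulA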; conditions: E. coli DRC41 (acrAB sulA), higher = more signal, called active from +8 up or from −8 down
# [2] = small-molecule binders of probe aLefty1, primary screen, biochemical, small-molecule microarray, 635/667 nm fluorescence (AID 1153); conditions: higher = more signal;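 further: score merges spot fluorescence with signal-to-noise ratio from the scanned slide images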
# [3] = PSAC antagonists in infected red cells, primary screen, cell-based, P. falciparum Indochina, OD700, 1 h (AID 1154); conditions: P. falciparum Indochina infected RBC osmotic lysis, higher = more signal, called active from +8 up or from −8 down
# [4] = PSAC antagonists in infected red cells, primary screen, cell-based, P. falciparum Indochina, OD700, 2 h (AID 1155);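 further: lysis reports solute entry through the parasite surface anion channel PSAC; channel blockers reduce lysis of infected cells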; conditions: P. falciparum Indochina infected erythrocytes, osmotic lysis OD700; higher = more signal, called active from +8 up or from −8 down
# [5] = osmotic lysis modulators in infected erythrocytes, primary screen, PSAC antagonist project, cell-based, P. falciparum Indochina, OD700, 3 h (AID 1156); conditions: higher = more signal, called active from +8 up or from −8 down
# [6] = PSAC antagonists in infected red cells, primary screen, cell-based, P. falciparum Indochina, OD700, 18 h (AID 1157); conditions: P. falciparum Indochina infected erythrocytes, osmotic lysis OD700, 18 h; higher = more signal, called active from +8 up or from −8 down
# [7] = modulators of S6 phosphorylation in cells, primary screen, cell-based, A549, cytoblot, luminescence, serum-stimulated (AID 1158); conditions: A549 phospho-S6 cytoblot, 5 h, higher = more signal;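 further: serum-stimulated A549 lung adenocarcinoma cells; signal is phosphorylated S6 detected by cytoblot immunostaining with HRP secondary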
# [8] = biological target: NADPH oxidase 2 (Homo sapiens) (UniProt P04839); assay: NOX2-dependent H2O2 signal modulators, primary screen, NOX inhibitor project, cell-based, HEK293-NOX2, PMA-stimulated, Amplex Red fluorescence (AID 1159); conditions: 45 min, higher = more signal, called active from +8 up or from −8 down; further: test concentration not given here
# [9] = biological target: NADPH oxidase 4 (Homo sapiens) (UniProt Q9NPH5); assay: NOX4-dependent H2O2 signal modulators, primary screen, NOX inhibitor project, cell-based, HEK293-NOX4, tetracycline-induced, Amplex Red fluorescence (AID 1160); conditions: 45 min, higher = more signal, called active from +8 up or from −8 down
# [10] = biological target: NADPH oxidase 5 (Homo sapiens) (UniProt Q96PH1); assay: NOX5-dependent H2O2 signal modulators, primary screen, NOX inhibitor project, cell-based, HEK293-NOX5, Amplex Red fluorescence (AID 1161); conditions: HEK293-NOX5, ionomycin, 45 min, higher = more signal
# [11] = A549 cell viability effects, profiling panel, calcein-AM fluorescence, 48 h, basal (AID 1162); conditions: higher = more signal; further: test concentration not given here
# [12] = adipocyte viability effects, profiling panel, cell-based, 3T3-L1 adipocytes, calcein-AM fluorescence, 48 h, basal (AID 1163); conditions: 3T3-L1 adipocytes viability, higher = more signal; further: test concentration not given here
# [13] = HepG2 cell viability effects, profiling panel, calcein-AM fluorescence, 48 h, basal (AID 1164); conditions: higher = more signal; further: test concentration not given here
# [14] = MM1S cell viability effects, profiling panel, calcein-AM fluorescence, 48 h, basal (AID 1165); conditions: higher = more signal;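 further: viability of MM1S multiple myeloma cells under basal unstimulated conditions; test concentration not given here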
# [15] = basal RPMI8226 viability, no added stimulus, profiling panel, cell-based, calcein-AM fluorescence, 48 h, PK04 Diversity Set (AID 1166); conditions: RPMI8226 myeloma viability, higher = more signal;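 further: cells grown under basal conditions without added stimulus; test concentration not given here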
# [16] = basal HepG2 mitochondrial membrane potential changes, profiling panel, cell-based, JC-1 fluorescence, 24 h, 100 nL compound (AID 1167); conditions: higher = more signal; further: test concentration not given here
# [17] = basal 3T3-L1 adipocyte mitochondrial potential changes, profiling panel, cell-based, JC-1 fluorescence, 3T3-L1 adipocytes, 24 h, 100 nL compound (AID 1168); conditions: JC-1 mitochondrial fluorescence, higher = more signal, called active from +8 up or from −8 down; further: test concentration not given here
# [18] = basal RPMI8226 mitochondrial membrane potential changes, profiling panel, cell-based, JC-1 fluorescence, 24 h, 100 nL compound (AID 1169); conditions: RPMI8226 myeloma, JC-1 mitochondrial potential fluorescence, higher = more signal; further: test concentration not given here
# [19] = basal MM1S mitochondrial membrane potential changes, profiling panel, cell-based, JC-1 fluorescence, 24 h, 100 nL compound (AID 1170); conditions: higher = more signal; further: test concentration not given here
# [20] = A549 lung cancer cell viability effects, profiling panel, resazurin fluorescence, 24 h, PK04 Diversity Set (AID 1171); conditions: higher = more signal, called active from +8 up or from −8 down; further: test concentration not given here
# NADPH oxidase 4 (Homo sapiens), sequence (Q9NPH5 whole entry, looked up): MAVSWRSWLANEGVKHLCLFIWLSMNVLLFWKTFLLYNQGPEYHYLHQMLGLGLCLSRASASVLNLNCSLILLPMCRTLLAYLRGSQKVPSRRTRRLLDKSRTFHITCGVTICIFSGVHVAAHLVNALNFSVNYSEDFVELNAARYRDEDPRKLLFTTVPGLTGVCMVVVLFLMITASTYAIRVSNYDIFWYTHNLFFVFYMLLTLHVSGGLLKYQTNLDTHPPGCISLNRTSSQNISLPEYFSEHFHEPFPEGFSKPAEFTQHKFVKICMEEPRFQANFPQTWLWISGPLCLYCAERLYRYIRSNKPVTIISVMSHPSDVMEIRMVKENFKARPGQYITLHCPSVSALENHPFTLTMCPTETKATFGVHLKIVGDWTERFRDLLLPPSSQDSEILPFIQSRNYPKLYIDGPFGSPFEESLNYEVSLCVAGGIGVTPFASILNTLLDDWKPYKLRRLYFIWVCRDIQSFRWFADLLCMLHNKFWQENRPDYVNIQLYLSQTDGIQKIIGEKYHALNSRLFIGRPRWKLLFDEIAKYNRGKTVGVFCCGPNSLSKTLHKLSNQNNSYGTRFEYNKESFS
# NADPH oxidase 5 (Homo sapiens), sequence (Q96PH1 whole entry, looked up): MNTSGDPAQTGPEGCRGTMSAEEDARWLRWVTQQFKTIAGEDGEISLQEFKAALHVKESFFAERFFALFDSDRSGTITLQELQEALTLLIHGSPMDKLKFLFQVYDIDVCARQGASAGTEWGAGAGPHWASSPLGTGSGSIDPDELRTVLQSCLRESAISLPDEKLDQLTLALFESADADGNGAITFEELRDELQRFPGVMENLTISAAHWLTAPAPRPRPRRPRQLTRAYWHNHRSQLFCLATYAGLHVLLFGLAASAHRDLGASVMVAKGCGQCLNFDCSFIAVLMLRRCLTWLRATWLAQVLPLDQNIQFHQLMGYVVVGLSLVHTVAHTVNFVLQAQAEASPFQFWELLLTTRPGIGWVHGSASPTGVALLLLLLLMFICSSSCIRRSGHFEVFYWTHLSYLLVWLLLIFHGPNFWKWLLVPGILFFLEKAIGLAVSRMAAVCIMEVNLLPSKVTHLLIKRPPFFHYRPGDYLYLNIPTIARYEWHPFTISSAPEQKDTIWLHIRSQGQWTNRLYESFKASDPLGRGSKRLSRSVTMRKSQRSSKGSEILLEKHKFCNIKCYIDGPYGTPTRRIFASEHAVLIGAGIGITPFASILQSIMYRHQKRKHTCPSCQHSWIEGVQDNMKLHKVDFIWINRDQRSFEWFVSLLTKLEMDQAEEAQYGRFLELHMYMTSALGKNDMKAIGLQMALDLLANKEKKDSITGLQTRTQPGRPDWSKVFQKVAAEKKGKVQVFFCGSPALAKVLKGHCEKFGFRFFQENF
# NADPH oxidase 2 (Homo sapiens), sequence (P04839 whole entry, looked up): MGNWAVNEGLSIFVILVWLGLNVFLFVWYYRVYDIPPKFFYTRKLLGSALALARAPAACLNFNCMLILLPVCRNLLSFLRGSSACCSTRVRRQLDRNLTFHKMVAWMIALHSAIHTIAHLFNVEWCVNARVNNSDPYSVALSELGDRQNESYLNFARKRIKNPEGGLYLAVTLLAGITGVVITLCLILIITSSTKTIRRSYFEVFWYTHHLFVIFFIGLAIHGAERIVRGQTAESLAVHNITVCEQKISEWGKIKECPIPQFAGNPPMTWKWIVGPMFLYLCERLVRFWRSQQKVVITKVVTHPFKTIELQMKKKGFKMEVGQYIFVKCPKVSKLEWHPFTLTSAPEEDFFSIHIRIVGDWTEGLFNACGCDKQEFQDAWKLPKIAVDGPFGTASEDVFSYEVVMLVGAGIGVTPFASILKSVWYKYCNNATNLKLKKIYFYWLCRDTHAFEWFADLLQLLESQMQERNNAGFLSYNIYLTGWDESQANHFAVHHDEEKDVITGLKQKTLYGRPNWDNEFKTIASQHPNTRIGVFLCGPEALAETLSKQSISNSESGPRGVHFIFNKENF
Compound,z-score [1],composite z-score [2],z-score [3],z-score [4],z-score [5],z-score [6],z-score [7],z-score [8],z-score [9],z-score [10],z-score [11],z-score [12],z-score [13],z-score [14],z-score [15],z-score [16],z-score [17],z-score [18],z-score [19],z-score [20]
COc1ccc([Si](C)(C)[C@H]2[C@H](CC(=O)N3Cc4ccccc4C[C@H]3CO)O[C@@]3(C(=O)N(Cc4ccc(N5CCOC5=O)cc4)c4ccccc43)[C@@H]2C)cc1,-0.742 (inactive),-0.0611,8.34 (active),1.85 (inactive),0.863 (inactive),0.82 (inactive),0.718,-0.659 (inactive),0.611 (inactive),-0.344,-0.135,1.35,-0.919,-2.92,-4.23,-0.0556,0.19 (inactive),-1.04,-1.94,-0.0717 (inactive)
C#CCN([C@@H](Cc1ccccc1)C(=O)OC)[C@@H](/C=C/C1CC1)[C@H](O)Cc1ccccc1,-0.634 (inactive),-0.0538,1.09 (inactive),0.443 (inactive),-0.0572 (inactive),-0.307 (inactive),-0.169,-0.284 (inactive),-0.417 (inactive),-2.34,-1.03,-0.347,-1.38,-3.12,-2.25,0.993,-0.21 (inactive),-1.03,-1.51,2.25 (inactive)
CC(C)C(CO)N1C(=O)[C@@H]2C3C(=O)OCCC/C=C\[C@H]3OC23C=CCN(Cn2nnc4ccccc42)C(=O)[C@@H]13 (stereo not given in full),0.302 (inactive),-0.147,0.897 (inactive),-0.364 (inactive),-0.443 (inactive),0.234 (inactive),1.36,1.23 (inactive),0.806 (inactive),1.51,0.225,0.0251,0.0343,1,-0.224,-0.45,-0.529 (inactive),-0.0779,-0.165,0.173 (inactive)
C=CCC(OC(C)=O)[C@@H]1[C@@H](N(Cc2ccc(-c3cccc(C(F)(F)F)c3)o2)C(=O)c2ccc(-c3ccccc3)cc2)c2cc(OCCCO)ccc2N1C(=O)Cc1ccc2ccccc2c1 (stereo not given in full),-0.75 (inactive),0.0451,0.702 (inactive),0.609 (inactive),0.191 (inactive),0.532 (inactive),0.0285,-1.34 (inactive),-1.69 (inactive),-0.791,-0.713,1.22,0.374,0.502,-1.15,1.66,0.437 (inactive),-0.807,0.0299,0.378 (inactive)
C=CCN1Cc2ccccc2[C@@H]2OC(c3ccc(OCCCO)cc3)=N[C@]2(CC=C)C1=O,0.408 (inactive),1.49,22.5 (active),7.24 (inactive),5.55 (inactive),1.33 (inactive),-0.218,-1.98 (inactive),0.452 (inactive),1.03,-0.546,1.44,0.274,-2.62,-2.83,0.752,0.0517 (inactive),-1.09,0.278,0.0576 (inactive)
O=C(NCCN1CCOCC1)[C@@H]1c2ccccc2C(=O)N(C2Cc3ccccc3C2)[C@H]1c1ccc(CO)cc1,2.03 (inactive),-0.0292,3.11 (inactive),-0.0966 (inactive),-0.056 (inactive),0.0832 (inactive),1.31,0.182 (inactive),0.855 (inactive),-0.0278,2.31,1.58,2.01,0.578,1.35,4.03,0.894 (inactive),-0.647,0.291,0.326 (inactive)
COCC(=C=CC[C@H](O)c1ccc(CO)o1)CCO,-0.434 (inactive),-0.198,0.811 (inactive),0.0508 (inactive),-0.148 (inactive),-0.159 (inactive),-0.992,0.249 (inactive),-0.177 (inactive),-0.224,0.0135,-0.651,0.676,-0.558,0.368,-0.649,-0.0348 (inactive),-0.495,0.363,-0.0239 (inactive)
CCOC(=O)C=Cc1cccc(C)c1O,-0.718 (inactive),-0.0011,9 (active),-0.0712 (inactive),0.193 (inactive),-2.11 (inactive),1.52,-5.05 (inactive),-4.89 (inactive),-4.98,-0.877,0.407,-0.833,-0.536,-0.731,-0.768,-0.0308 (inactive),-0.642,-1.16,-0.871 (inactive)
O=C(C1N=C(c2ccc(OCCCO)cc2)N(c2ccccc2)O1)N1CCCCC1 (stereo not given),0.666 (inactive),0.0338,13.2 (active),1.66 (inactive),0.374 (inactive),0.423 (inactive),-0.0704,1.12 (inactive),0.209 (inactive),-0.404,0.775,0.936,0.772,0.301,0.609,0.223,-0.716 (inactive),-0.779,-0.313,1.07 (inactive)
CCOC(=O)[C@@H]1CCCCN1C(=O)C(=O)OC,-0.446 (inactive),-0.0515,-1.11 (inactive),-0.164 (inactive),-0.306 (inactive),-0.262 (inactive),-0.523,0.296 (inactive),-0.28 (inactive),0.153,-0.856,-0.116,0.0129,0.143,0.13,-0.684,-0.603 (inactive),-0.0109,0.0743,-0.599 (inactive)
COCCCNC(=O)[C@@H]1c2ccccc2C(=O)N(C(C)C)[C@H]1c1ccc(CO)cc1,-0.476 (inactive),0.142,0.178 (inactive),0.211 (inactive),-0.172 (inactive),0.206 (inactive),0.219,0.161 (inactive),-0.904 (inactive),-0.51,0.0112,0.534,-0.244,-0.288,-0.0405,-0.106,-0.409 (inactive),-0.0966,0.942,0.167 (inactive)
Cc1ccc(C(C)CC(O)C2C=CC3C(=O)N(c4ccccc4)C(=O)C3N2Nc2ccccc2)o1 (stereo not given),-1.13 (inactive),0.738,4.07 (inactive),1 (inactive),-0.0498 (inactive),-0.374 (inactive),2.07,-3.07 (inactive),-5.71 (inactive),-4.91,-0.0446,0.001,0.179,-0.559,-1.69,-1.64,-0.279 (inactive),-0.178,-1.71,-0.706 (inactive)
COCCOC(=O)N1C(=O)[C@@]2(c3cc(C#CCC(C(=O)OC)C(=O)OC)ccc31)[C@H](c1ccc(OCCO)cc1)N1[C@H](c3ccccc3)[C@H](c3ccccc3)OC(=O)[C@H]1[C@@H]2C(=O)N1CCc2cc(OC)c(OC)cc2C1,-0.0746 (inactive),0.269,6.85 (inactive),2.56 (inactive),0.324 (inactive),1.78 (inactive),-0.215,2.22 (inactive),1.17 (inactive),1.29,1.05,-0.0617,0.0859,-1.04,-0.467,0.363,1.37 (inactive),-0.262,-1.21,0.0243 (inactive)
Cc1ccc(S[C@]2(C(=O)NCc3ccccc3)CC(=O)N(C3CCCCC3)[C@@H]2c2ccc(CO)cc2I)cc1,-0.148 (inactive),-0.142,5.8 (inactive),1.34 (inactive),1.04 (inactive),0.841 (inactive),0.0194,-0.031 (inactive),0.193 (inactive),1.79,-0.0709,0.183,0.398,-1.93,-3.39,0.521,0.97 (inactive),-0.464,-1.62,-0.99 (inactive)
COC(=O)[C@@]1(Cc2ccc(OC)cc2)[C@H]2c3cc(C(=O)N4CCCC4)n(CCO)c3C[C@H]2CN1C(=O)c1ccccc1,-1.72 (inactive),0.399,2.85 (inactive),0.766 (inactive),1.66 (inactive),0.815 (inactive),0.604,-0.0722 (inactive),-2.96 (inactive),-4.86,-0.832,0.929,0.519,-1.25,-0.974,1.59,-1.55 (inactive),0.506,-1.35,-1.07 (inactive)
Cc1ccc(S[C@]2(C(=O)NCCN3CCOCC3)CC(=O)N(Cc3ccccc3Cl)[C@@H]2c2ccc(CO)cc2I)cc1,0.377 (inactive),1.55,5.93 (inactive),0.989 (inactive),0.676 (inactive),0.4 (inactive),-0.389,1.78 (inactive),-1.12 (inactive),1.15,0.932,-0.0217,0.995,-1.62,-3.01,1.53,-0.272 (inactive),-0.151,-1.87,-0.817 (inactive)
COc1ccc(C#Cc2ccc3c(c2)[C@]2(C(=O)N3)[C@H](C(=O)O)[C@H]3C(=O)O[C@H](c4ccccc4)[C@H](c4ccccc4)N3[C@@H]2c2ccc(O)cc2)cc1,0.384 (inactive),0.174,-2.35 (inactive),-2.47 (inactive),-8.72 (active),-2.8 (inactive),2.29,0.479 (inactive),-3.77 (inactive),-1.13,-0.483,1.65,-0.176,-2.61,-3.91,-3.99,-1.15 (inactive),-0.85,-0.623,0.199 (inactive)
CO[C@H]1O[C@H](CO)[C@@H](OC(=O)Nc2ccccc2)[C@H](OC(=O)c2cc3ccccc3[nH]2)[C@H]1OC(=O)c1cc2ccccc2[nH]1,0.541 (inactive),0.214,0.909 (inactive),-0.795 (inactive),0.447 (inactive),-0.758 (inactive),1.27,-6.27 (inactive),-0.405 (inactive),-2.16,-0.14,0.544,0.131,-0.294,-0.939,1.12,2.46 (inactive),-0.766,-0.61,-2.51 (inactive)
